# An excerpt weighted towards active compounds, which were near 27% of everything screened.
# CYP2C9 activ: human CYP2C9 activators, primary screen, biochemical, luminescence | activation factor at 5 µM | recombinant CYP2C9, luciferin-H conversion; hits give high values; factor 1 = untreated enzyme, 0 = blocked | Cytochrome P450 2C9 (Homo sapiens), P11712 | 1.4% of 96,000 active;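 active = activation factor of 2 or more for CYP2C9 at a 5 µM dose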;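 also: 0 = sulfaphenazole-blocked wells and 1 = vehicle-only wells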
# Cav32 inh: Cav3.2 calcium influx blockers – cell-based, Fluo-4 calcium fluorescence, FDSS, MLSMR library, primary screen; 4% of 100,000 active; B-score at 10 µM; Voltage-dependent T-type calcium channel subunit alpha-1H (Homo sapiens), O95180; Cav3.2-expressing cells; hits give low values; AID 449739, 2010;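 active = single-dose well whose peak fluorescence ratio is a statistical outlier from its plate by either plate-standardised score or position-corrected B-score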
# CYP2C19 activ: human CYP2C19 activators, primary screen, biochemical, luminescence; recombinant CYP2C19, luciferin-H EGE luminescence; hits give high values; 0 = fully inhibited enzyme, 1 = untreated enzyme; AID 1025, 2008; 96,000 tested, under 10 active; Cytochrome P450 2C19 (Homo sapiens), P33261; activation factor at 5 µM;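 active = activation factor of at least 2 at 5 µM in the primary screen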;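 also: 0 = wells with 2.5 mM tranylcypromine and 1 = vehicle-only wells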
# CYP2C19 inhib: blockers of cytochrome P450 2C19 activity – biochemical, luminescence, ADME assay, primary screen | P33261 | CYP2C19 Supersomes, luciferin-H EGE luminescence, 30 min | inhibition, % at 5 µM | 21% of 96,000 active | AID 778, 2007;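 active = CYP2C19 inhibition above a set limit at 5 µM in the primary screen, cut at about 50% in these data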;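 also: plate controls were negative control wells for no effect and 2.5 mM tranylcypromine positive control for full effect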
# CYP2C9 inhib: blockers of cytochrome P450 2C9 activity – biochemical, luminescence, ADME assay, primary screen; inhibition, % at 5 µM; P11712; AID 777, 2007; CYP2C9 Supersomes, luciferin-H conversion; 20% of 96,000 active;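 active = blocking of liver enzyme CYP2C9 beyond about 50% at 5 µM, limit read from the data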
# * marks the source's active call; other numbers are inactive results; . = no result shown.
SMILES,CYP2C9 activ,Cav32 inh,CYP2C19 activ,CYP2C19 inhib,CYP2C9 inhib
Cc1nnc(SCc2nc3ccccc3s2)n1-c1ccccc1,.,0.77,.,.,.
CC(=O)Nc1ccc(NC(=O)CCCCCN2C(=O)c3ccccc3C2=O)cc1,0.1,0.046,0.6,40,92*
CCOc1ccccc1-n1nnnc1SCC(=O)Nc1cc2oc3ccccc3c2cc1OC,0.5,-1.4,1,-4,51*
CCn1c(SCc2cccnc2)nnc1-c1c[nH]c2ccccc12,0.5,0.62,0.1,89*,45
COc1c2occc2c(OC)c2c(=O)cc(C(F)(F)C(F)(F)F)oc12,0.4,-0.51,0,98*,61*
CNc1nc(Sc2ccc(C)cc2)cc(C(F)(F)F)n1,0.9,-0.022,1,-1,7
CC1(C)CC2CC(C)(CN2C(=O)C23CCC(C)(C(=O)O2)C3(C)C)C1 (stereo not given),0.8,0.59,0.7,28,18
O=C(Cc1c(F)cccc1Cl)Nc1ccon1,0.2,1.5,0.8,23,78*
CCN(CC)C(=O)c1ccc(COc2ccccc2Br)o1,1.2,-0.64,0.6,40,-15
Cc1noc(C)c1S(=O)(=O)N1CCC(C(=O)NC2CCCc3ccccc32)CC1 (stereo not given),1.3,-0.036,1.1,-5,-34
COc1cc(-c2nnc3sc(-c4ccco4)nn23)cc(OC)c1OC,0.4,-1.7,0.6,36,65*
COc1cc(CNc2ccccc2SC)cc(OC)c1OC,0.1,-2.8,0.1,95*,89*
Cc1nn(CCc2nc(-c3ccco3)cs2)c2[nH]c(=O)cc(C(F)(F)F)c12,0.3,-0.59,0.4,56*,71*
CC(=O)N1CCC2(CC1)C(C#N)=C(N)Oc1n[nH]c(CSc3ccc(C)cc3)c12,0.5,0.8,0.6,41,53*
CCS(=O)(=O)Nc1ccc(Cc2ccncc2)cc1,0.1,0.85,0.1,93*,95*
CCc1ccccc1N(CC(=O)N/N=C/c1ccc(OC(=O)OC)c(OC)c1)S(C)(=O)=O,0.5,.,0.7,30,50*
Cc1ccc(OC(C)C(=O)N2CCc3ccccc32)cc1 (stereo not given),1.1,-0.28,1,2,-15
N#CCCC12CCCCC1=Nc1ccccc12 (stereo not given),0.9,0.49,0.9,5,8
CCOC(=O)c1cnn(-c2nc3c(C)cccc3s2)c1C(F)(F)F,0.6,-0.22,0.7,32,36
O=C(NCCc1ccccc1)c1ccc2nc(-c3ccco3)c(-c3ccco3)nc2c1,0,-11*,0.1,94*,98*
CCCc1cn(S(=O)(=O)c2ccc(OC)cc2OC)nc1N,0.9,0.41,0.5,48,12
O=C1c2ccccc2C(=O)N1CC1=CCS(=O)(=O)C1,1.3,-0.17,1,0,-26
CN1CCCN(Cc2ccc(Cl)cc2Cl)CC1,0.9,-0.23,0.9,14,9
CCN1CCN(C(=O)CN(c2ccccc2C)S(C)(=O)=O)CC1,1.1,0.5,0.9,6,-7
Cc1ccc2nc(NC(=O)CCNS(=O)(=O)c3cccs3)sc2c1,0.7,-1.8,0.5,49,28
SMILES,CYP2C9 activ,Cav32 inh,CYP2C19 activ,CYP2C19 inhib,CYP2C9 inhib
COC(=O)C(c1cc(OC)c(O)c(OC)c1)(N1CCNC(C)C1)C(F)(F)F (stereo not given),1,0.001,1.3,-28,1
c1cnc(SCCOc2ccc3c(c2)CCC3)nc1,0.8,-1.2,0.9,14,23
NS(=O)(=O)c1ccc(CCNC(=O)c2cccnc2)cc1,.,-0.035,.,.,.
CCC(=O)N1CCc2cc(S(=O)(=O)CCC(=O)Nc3ccc(F)c(F)c3)ccc21,0.5,0.1,0.7,28,52*
COc1cc2c(cc1OC)CN(S(=O)(=O)c1ccc3c(c1)OCCO3)CC2,0.7,1,0.1,95*,32
CCC(=O)c1cc2c(cc1NC(=O)c1ccc(C)cc1)OCCO2,0.8,-0.34,1,-1,23
CCOc1ccc(CCNC(=O)C2CCN(c3nn4c(=O)cc(C)nc4s3)CC2)cc1OCC,0.4,0.7,0.5,54*,57*
S=c1[nH]cc(-c2ccccc2)n1-c1ccccc1,0.2,1,0.2,79*,78*
